# Measured values: PubChem BioAssay (Tox21)
# Inconclusive results are not listed. Unmarked numbers belong to inactive results. Active and inactive are the calls of the source. The call rests on the fitted dose curve; in most records, active means well fitted activation curve with a large enough effect in the repeat runs; inconclusive means weak or mixed curves; inactive means flat fitted curve, though single readings scatter.
# Assay: A CellTox Green Cytotoxicity Assay to monitor cytotoxicity in HepG2 cells - 40 hour (AID 1224879); further: nearly all actives have a fitted effect of over 40% in size
# Conditions: CellTox Green fluorescence; series mostly up to 76.8 µM; cytotoxicity increase: at the top concentration
# How it was run: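 HepG2, 600 cells/well premixed w/ CellTox Green; 5 h settle, 37 C/5% CO2; pintool cpd add (DMSO); 37 C, 40 h; fluorescence read at 0, 8, 16, 24, 32, 40 h.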
# On the % scale 0 is the no-effect control and ±100 the full control effect; potency means the concentration at half of the fitted maximal effect.
Compound,cytotoxicity increase,Potency
CCC(=O)OC1(c2ccccc2)CCN(C)CC1,-15.1%,–
CCCCOC(C)=O,-0.211%,–
COC1=CC(=O)O[C@@H](/C=C/c2ccccc2)C1,2.81%,–
CCC(C(N)=O)N1CCCC1=O (stereo not drawn),14.7% [at 35.3 µM],–
O=C(O)CBr,-3.99%,–
CCCN1CCC[C@@H]2Cc3nc(N)ncc3C[C@H]21,–,21.3 µM (active)
CC(C)c1ccc(O)cc1,19.3%,–
[P]#[In],-13.3%,–
CC1N=C(N)OC1c1ccccc1 (stereo not drawn),3.56%,–
CCCOc1nn(C(=O)NS(=O)(=O)c2ccccc2C(=O)OC)c(=O)n1C,-5.03%,–
COC(=O)[C@@H](N)CCCN/C(N)=N/[N+](=O)[O-],2.84% [at 35.3 µM],–
CCN[C@@H](C)Cc1cccc(C(F)(F)F)c1,-19.5% [at 35.3 µM],–
CC(C)(C)C(=O)Cl,-5.98%,–
CCCOC(=O)Cc1ccc(OCC(=O)N(CC)CC)c(OC)c1,-0.965% [at 35.3 µM],–
Cc1ccc2c(c1)C1CN(C)CCC1N2 (stereo not drawn),15.6% [at 15.8 µM],–
C=CCN1CC[C@]23CCCC[C@H]2[C@H]1Cc1ccc(O)cc13,-16.3% [at 35.3 µM],–
O=C(Cl)C(Cl)Cl,-2.13%,–

Compound,cytotoxicity increase,Potency
CCOC1Oc2ccc(OS(C)(=O)=O)cc2C1(C)C (stereo not drawn),0.306%,–
Brc1c(Br)c(Br)c(Br)c(Br)c1Br,-0.0521% [at 6.97 µM],–
CCOP(=S)(OCC)Oc1ccc(Cl)cc1Cl,6.02%,–
CCC1(c2cccc(O)c2)CCCCN(C)C1 (stereo not drawn),-15.8% [at 35.3 µM],–
CCN[C@@H](C)Cc1ccccc1,–,0.154 µM (active)
CCOC(=O)C(SP(=S)(OC)OC)c1ccccc1 (stereo not drawn),-9.71%,–
CC1NCCOC1c1ccccc1 (stereo not drawn),-12% [at 35.3 µM],–
CC(C)(N)Cc1ccc(Cl)cc1,-3.65% [at 35.3 µM],–
Oc1ccc2c3c1O[C@H]1[C@@H](O)C=C[C@H]4[C@@H](C2)NCC[C@@]341,-4.08%,–
N[C@@H]1C[C@H]1c1ccccc1,-6.55% [at 35.3 µM],–
CCOC(=O)c1ncn2c1CN(C)C(=O)c1c(I)cccc1-2,0.51% [at 35.3 µM],–
O=P(O)(O)c1ccccc1,-16.1%,–
CCCCCCC1CCOC1=O (stereo not drawn),4.27%,–
Clc1cc2c(cc1Cl)Oc1cc(Cl)c(Cl)cc1O2,–,0.0268 µM (active)
O=C(O)C(Br)(Br)Br,-0.571%,–
CCCN1CCC[C@@H]2Cc3[nH]ncc3C[C@H]21,1.71% [at 35.3 µM],–
